# According to PubChem BioAssay (EPA / NIEHS):
# Results filed as inconclusive are left out. The source made the active and inactive calls. Rule for the calls: active = hit-call score of the fitted dose curve at least 0.9, where 1 is the maximum; inconclusive = response in the unintended direction; inactive = score below 0.9.
# Target: Nuclear receptor subfamily 1 group I member 3 (Homo sapiens) (UniProt Q14994)
# Assay: ATG_CAR_TRANS: Attagene TRANS-FACTORIAL HepG2 Assay for human Constitutive Androstane Receptor (CAR) (AID 2282969);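 note: activators raise reporter mRNA above DMSO so AC50 marks induction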
# Settings: HepG2 Attagene TRANS-FACTORIAL CAR reporter
# Procedure: ATG_TRANS is a cell-based, multiplexed-readout assay that uses HepG2, a human liver cell line, with measurements taken at 24 hours after chemical dosing in a 24-well plate.ATG_CAR_TRANS is one of 30 assay component(s) measured or calculated from the ATG_TRANS assay. It is designed to make measurements of mRNA induction, a form of inducible reporter, as detected with fluorescence intensity signals by Reverse transcription polymerase chain reaction (RT-PCR) and Capillary electrophoresis technology.Data from the assay component ATG_CAR_TRANS was analyzed into 1 assay endpoint. This assay endpoint, ATG_CAR_TRANS, was analyzed in the positive analysis fitting direction relative to DMSO as the negative control and baseline of activity. Using a type of inducible reporter, measures of mRNA for gain-of-signal activity can be used to understand the reporter gene at the transcription factor-level as they relate to the gene NR1I3. Furthermore, this assay endpoint can be referred to as a primary readout, because this assay has produced multiple assay endpoints where this one serves a reporter gene function. To generalize the intended target to other relatable targets, this assay endpoint is annotated to the nuclear receptor intended target family, where the subfamily is non-steroidal.
# Human liver HepG2 cells are transiently transfected with multiple reporter transcription units (MRTUs) in 6-well plates using FuGene 6 reagent (Roche; 3 ml FuGene/1 mg DNA). The MRTU constructs are regulated by a cis-regulating element (promoter). […] A major difference between the CIS and TRANS system is that in CIS activities of endogenous TFs are measured, whereas the TRANS assay evaluates changes in activities of exogenous, chimeric NR-Gal4 proteins. […] At the end of 24 hour incubation, total RNA was isolated using TriZol reagent (Invitrogen). The isolated RNA is then reverse-transcribed using oligo(dT) primer and Mo-MLV reverse transcriptase (Invitrogen) with DNAse I (Ambion) treatment for 30 min. The one-tenth of the produced cDNA was amplified by PCR using Taq DNA polymerase (Invitrogen) and two reporter sequence-specific primers. The PCR products were fluorescently labeled by primer extension with 6-arboxyfluorescein (6-FAM) 5'-labeled reporter sequence-specific primer (2 min at 95 C, 20 s at 68 C and 10 min at 72 C) and these products were digested with 5U of HpaI (New England Biolabs) for 2h at 37 C. The fragments were purified using Qiaquick PCR columns (Qiagen), analyzed on an ABI 3130xL genetic analyzer (Applied Biosystems) with peak positions identified by using a set of X-rhodamine (ROX)-labeled MapMarker1000 molecular weight standards (BioVentures). The raw capillary electrophoresis data was processed using Attagraph software (Attagene).
# Sequence of Nuclear receptor subfamily 1 group I member 3 (Homo sapiens) (Q14994 whole entry, looked up): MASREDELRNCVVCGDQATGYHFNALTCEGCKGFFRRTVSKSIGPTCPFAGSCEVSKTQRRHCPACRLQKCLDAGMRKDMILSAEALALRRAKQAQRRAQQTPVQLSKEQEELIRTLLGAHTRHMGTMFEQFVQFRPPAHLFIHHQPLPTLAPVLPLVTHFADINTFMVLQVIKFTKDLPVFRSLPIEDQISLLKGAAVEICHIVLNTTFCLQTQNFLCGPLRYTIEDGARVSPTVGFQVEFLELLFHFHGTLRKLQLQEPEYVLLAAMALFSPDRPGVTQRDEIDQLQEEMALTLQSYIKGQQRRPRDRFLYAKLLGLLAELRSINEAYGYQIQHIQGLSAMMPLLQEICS
Structure (SMILES),outcome,AC50
C=C(C)C(=O)OCCC(F)(F)C(F)(F)C(F)(F)C(F)(F)C(F)(F)C(F)(F)F,inactive,
CN1CCC[C@H]1c1cccnc1,inactive,
CCCCC[C@H](O)CC(=O)CCc1ccc(O)c(OC)c1,inactive,
CC(C)(C)c1cccc(C(C)(C)C)c1O,inactive,
O=C(/C=C/c1ccc(O)cc1)CC(=O)/C=C/c1ccc(O)cc1,inactive,
O=C1OC2(c3ccccc31)c1cc(Br)c(O)c(Br)c1Oc1c2cc(Br)c(O)c1Br,inactive,
O=c1c(-c2ccc(O)cc2)coc2cc(O)ccc12,inactive,
c1ccc2cc3c(ccc4ccccc43)cc2c1,inactive,
CC(C)(C)c1cc(C(C)(C)C)c(O)c(C(C)(C)C)c1,inactive,
Cc1ccc(S(=O)(=O)O)c(C)c1,inactive,
OCCC(F)(F)C(F)(F)C(F)(F)C(F)(F)C(F)(F)C(F)(F)F,inactive,
CCCCCCC(=O)O,inactive,
CCOC(=O)CC(O)(CC(=O)OCC)C(=O)OCC,inactive,
CC[C@H](c1ccc(O)cc1)[C@@H](CC)c1ccc(O)cc1,inactive,
CCCCCCCCCCCCc1ccccc1S(=O)(=O)O,inactive,
CCC(=C(c1ccc(O)cc1)c1ccc(OCCN(C)C)cc1)c1ccccc1,inactive,
C#C[C@]1(O)CC[C@H]2[C@@H]3CCC4=CC(=O)CC[C@@H]4[C@H]3CC[C@@]21C,inactive,
FC(F)(I)C(F)(F)C(F)(F)C(F)(F)C(F)(F)C(F)(F)I,,45.5 µM (active)

Structure (SMILES),outcome,AC50
CCC(C)(C)C1CCC(O)CC1 (stereo unspecified),inactive,
CC(C)(C)c1ccc(O)c(C(C)(C)C)c1,,4.79 µM (active)
CN1CCN(c2ccccc2/C=C2\SCCN(c3ccc(Cl)c(Cl)c3)C2=O)CC1,inactive,
Cc1cc(C)c(O)c(C)c1,inactive,
CC[C@H](C)[C@@H](C(=O)O)n1sc2ccccc2c1=O,inactive,
CC(O)C(=O)O (stereo unspecified),inactive,
OCCC(F)(F)C(F)(F)C(F)(F)C(F)(F)C(F)(F)C(F)(F)C(F)(F)C(F)(F)F,inactive,
CCCCCCCC(=O)O,inactive,
NCC(F)(F)C(F)(F)C(F)(F)C(F)(F)C(F)(F)C(F)(F)C(F)(F)F,inactive,
Nc1cccc2c(N)cccc12,inactive,
CCc1ccc(CCOc2ccc(CC3SC(=O)NC3=O)cc2)nc1 (stereo unspecified),inactive,
Cc1cc(CCN2CCN(c3nsc4ccccc34)CC2)cc2c1NC(=O)CC2(C)C,inactive,
CCCCCCCCCCCCCCCS(=O)(=O)Oc1ccccc1,inactive,
CCCOC(=O)c1ccc(O)cc1,inactive,
c1ccc2c(c1)ccc1ccccc12,inactive,
CCCCOCCO,inactive,
COc1cc(CCC(=O)CC(=O)CCc2ccc(O)c(OC)c2)ccc1O,inactive,
CCCCCCCCOC(=O)CCCCCCCCC(=O)OCCCCCCCC,inactive,
